Test [1] has as its target human Vitamin D Receptor (VDR), VDR (gene 7421) (UniProt P11473). The test is described as follows: ATG_VDR_TRANS: Attagene TRANS-FACTORIAL HepG2 Assay for human Vitamin D Receptor (VDR) (AID 2283022; active means hit-call score of the fitted dose curve at least 0.9, where 1 is the maximum). In short, it runs like this: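 RT-PCR/capillary electrophoresis read-out of reporter mRNA induction in transiently transfected HepG2; 24 h dosing; chimeric NR-Gal4 (TRANS format); gain-of-signal fit against DMSO baseline.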

Test [2] can be described thus: BSK_3C_SRB: Viability Assessment in the BioMAP Diversity Plus: 3C Assay (AID 2283023).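 Further: fitted both ways against DMSO so a hit may be signal rise or drop.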 The note with it: primary human endothelial cells (HUVEC). A digest of the protocol:
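HUVEC, 24 h post-dose; 10% TCA fix, 0.1% SRB stain, A560 nm. Bidirectional curve fit vs DMSO negative control.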

Read-out in test [3]: Matrix Metallopeptidase 1 (MMP1), MMP1 (gene 4312)
The test is described as follows: BSK_BE3C_MMP1: BioMAP Diversity Plus: BE3C Assay for Matrix Metallopeptidase 1 (MMP1) Biomarker Activity (AID 2283024). The note with it: primary human bronchial epithelial cells; actives raise or lower the signal. In short, it runs like this:
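ELISA measurement of MMP-1 after 24 h compound exposure of primary human bronchial epithelial cells. Changes in either direction fitted relative to DMSO; parallel SRB staining checked overt cytotoxicity.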

A short description of test [4]: BSK_3C_Vis: BioMAP Diversity Plus: 3C Assay for Morphology Visualization (AID 2283025).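 Further: fitted both ways so gain or loss versus DMSO counts.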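 On AC50: light microscopy image of cell morphology used as background control.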 The settings on record: primary human endothelial cells (HUVEC). A digest of the protocol:
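Light-microscopy visualization of HUVEC cultures at 24 h post-treatment, with DMSO as baseline for bidirectional fitting.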

Read-out in test [5]: Pselectin, SELP (gene 6403)
The test is described as follows: BSK_4H_Pselectin: BioMAP Diversity Plus: 4H Assay for Pselectin Biomarker Activity (AID 2283026). The note with it: primary human endothelial cells (HUVEC); actives raise or lower the signal. A digest of the protocol:
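ELISA of surface P-selectin on HUVEC, 24 h after dosing, with parallel SRB staining (0.1% after 10% TCA fixation, 560 nm) for overt cytotoxicity. Activity fitted in both directions relative to DMSO.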

Test [6] is described as follows: BSK_BE3C_SRB: Viability Assessment in the BioMAP Diversity Plus: BE3C Assay (AID 2283028). The settings on record: primary human bronchial epithelial cells. A digest of the protocol: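 Primary human bronchial epithelium; chemical dosing, 24 h; 10% TCA fix, 0.1% SRB stain, A560; bidirectional fit vs DMSO baseline.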
Read-out in test [7]: Thrombomodulin, THBD (gene 7056)
The test is described as follows: BSK_3C_Thrombomodulin: BioMAP Diversity Plus: 3C Assay for Thrombomodulin Biomarker Activity (AID 2283029). The settings on record: primary human endothelial cells (HUVEC); actives raise or lower the signal. A digest of the protocol: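 ELISA measurement of thrombomodulin on HUVEC surface 24 h after chemical dosing; activity fitted in both directions relative to DMSO vehicle.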

Read-out in test [8]: Urokinase-type plasminogen activator receptor (uPAR), PLAUR (gene 5329)
The test can be described thus: BSK_4H_uPAR: BioMAP Diversity Plus: 4H Assay for Urokinase-type plasminogen activator receptor (uPAR) Biomarker Activity (AID 2283030). The settings on record: primary human endothelial cells (HUVEC); actives raise or lower the signal. In short, it runs like this:
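HUVEC, 24 h post-dose; uPAR by ELISA; bidirectional fit vs DMSO baseline.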

Read-out in test [9]: Vascular endothelial growth factor receptor 2 (Homo sapiens) (UniProt P35968)
The test can be described thus: BSK_4H_VEGFRII: BioMAP Diversity Plus: 4H Assay for Vascular endothelial growth factor receptor 2 (VEGFR2) Biomarker Activity (AID 2283031).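 On AC50: cell-surface VEGFR2 protein level quantified by ELISA.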 The settings on record: primary human endothelial cells (HUVEC); actives raise or lower the signal. A digest of the protocol: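 HUVEC (human primary), 4H system; 24 h post-dose; VEGFRII by ELISA; bidirectional curve fit vs DMSO baseline; gain or loss of signal scored.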

Read-out in test [10]: Human Leukocyte Antigen - DR isotype (HLADR), HLA-DRA (gene 3122)
The test can be described thus: BSK_BE3C_HLADR: BioMAP Diversity Plus: BE3C Assay for Human Leukocyte Antigen - DR isotype (HLADR) Biomarker Activity (AID 2283032). The settings on record: primary human bronchial epithelial cells; actives raise or lower the signal. A digest of the protocol:
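Cell-surface HLA-DR ELISA readout at 24 h after dosing in the BE3C primary human lung bronchial epithelial system; gain or loss of signal against DMSO, with parallel sulforhodamine B staining of total protein for overt cytotoxicity.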

Read-out in test [11]: Vascular cell adhesion molecule 1 (VCAM1), VCAM1 (gene 7412)
The test can be described thus: BSK_4H_VCAM1: BioMAP Diversity Plus: 4H Assay for Vascular cell adhesion molecule 1 (VCAM1) Biomarker Activity (AID 2283033).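 On outcome: cell-surface VCAM-1 protein measured by ELISA.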 The note with it: primary human endothelial cells (HUVEC); actives raise or lower the signal. A digest of the protocol: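 VCAM-1 ELISA read 24 h after chemical dosing of HUVEC in the BioMAP 4H system, with gain or loss of signal fitted relative to DMSO. Parallel SRB staining (560 nm) checked overt cytotoxicity.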

Read-out in test [12]: Interferon-gamma inducible Protein 10 (IP10), CXCL10 (gene 3627)
The test can be described thus: BSK_BE3C_IP10: BioMAP Diversity Plus: BE3C Assay for Interferon-gamma inducible Protein 10 (IP10) Biomarker Activity (AID 2283034). The note with it: primary human bronchial epithelial cells; actives raise or lower the signal. A digest of the protocol:
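IP-10 quantified by ELISA in human primary bronchial epithelial cell cultures at 24 hours post-dosing. Gain or loss of signal fitted relative to DMSO; parallel SRB staining assessed overt cytotoxicity.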

Read-out in test [13]: Monokine induced gamma interferon (MIG), CXCL9 (gene 4283)
The test is described as follows: BSK_BE3C_MIG: BioMAP Diversity Plus: BE3C Assay for Monokine induced gamma interferon (MIG) Biomarker Activity (AID 2283035). The note with it: primary human bronchial epithelial cells; actives raise or lower the signal. A digest of the protocol: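 Dose cells (human primary bronchial epithelial), incubate 24 h, quantify MIG by ELISA, then fit concentration–response in both directions relative to DMSO control.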

Read-out in test [14]: Transforming growth factor beta 1 (TGFb1), TGFB1 (gene 7040)
The test can be described thus: BSK_BE3C_TGFb1: BioMAP Diversity Plus: BE3C Assay for Transforming growth factor beta 1 (TGFb1) Biomarker Activity (AID 2283036;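 on outcome: TGF-b1 protein level measured by ELISA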). The settings on record: primary human bronchial epithelial cells; actives raise or lower the signal. A digest of the protocol:
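ELISA readout of TGF-b1 from human lung bronchial epithelial primary cells, taken 24 h post-treatment. Gain or loss of signal fitted relative to DMSO baseline, with parallel SRB staining for overt cytotoxicity.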

Read-out in test [15]: Plasminogen activator inhibitor-1 (PAI1), SERPINE1 (gene 5054)
The test is described as follows: BSK_BE3C_PAI1: BioMAP Diversity Plus: BE3C Assay for Plasminogen activator inhibitor-1 (PAI1) Biomarker Activity (AID 2283037). The note with it: primary human bronchial epithelial cells; actives raise or lower the signal. In short, it runs like this: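 PAI-1 was measured by ELISA in human primary bronchial epithelial cultures 24 h after chemical dosing, with cytotoxicity checked by SRB total-protein staining in parallel cultures. Activity was fitted in both directions relative to DMSO.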

Read-out in test [16]: urokinase plasminogen activator (uPA), PLAU (gene 5328)
The test can be described thus: BSK_BE3C_uPA: BioMAP Diversity Plus: BE3C Assay for urokinase plasminogen activator (uPA) Biomarker Activity (AID 2283038).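 On outcome: uPA protein level quantified by ELISA in cell cultures; uPA read one day after compound addition.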 The note with it: primary human bronchial epithelial cells; actives raise or lower the signal. A digest of the protocol:
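ELISA read-out of uPA in human lung primary bronchial epithelial cultures, 24 h post-dosing. Gain or loss of signal fitted bidirectionally relative to DMSO baseline; cytotoxicity checked in parallel cultures via SRB total protein stain.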

Read-out in test [17]: Urokinase-type plasminogen activator receptor (uPAR), PLAUR (gene 5329)
The test is described as follows: BSK_BE3C_uPAR: BioMAP Diversity Plus: BE3C Assay for Urokinase-type plasminogen activator receptor (uPAR) Biomarker Activity (AID 2283039).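 On outcome: cells exposed to compound for one day before measurement.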 The settings on record: primary human bronchial epithelial cells; actives raise or lower the signal. A digest of the protocol: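 uPAR levels were measured by ELISA after 24 h compound treatment of primary human bronchial epithelial cells, fitted in both directions relative to DMSO. Parallel SRB staining served as the cytotoxicity read-out.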

Read-out in test [18]: Interleukin-6 (IL6), IL6 (gene 3569)
The test is described as follows: BSK_CASM3C_IL6: BioMAP Diversity Plus: CASM3C Assay for Interleukin-6 (IL6) Biomarker Activity for (AID 2283040). The note with it: primary human coronary artery smooth muscle cells; actives raise or lower the signal.

Read-out in test [19]: Tissue plasminogen activator (tPA), PLAT (gene 5327)
The test can be described thus: BSK_BE3C_tPA: BioMAP Diversity Plus: BE3C Assay for Tissue plasminogen activator (tPA) Biomarker Activity (AID 2283041).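 On outcome: tPA level quantified by ELISA one day after compound addition.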 The settings on record: primary human bronchial epithelial cells; actives raise or lower the signal. In short, it runs like this: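 tPA measured by ELISA 24 h after dosing human primary bronchial epithelial cells (BE3C system). Changes in either direction were fitted against DMSO. Parallel cultures were stained with SRB to flag overt cytotoxicity.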

Test [20] is described as follows: BSK_4H_SRB: Viability Assessment in the BioMAP Diversity Plus: 4H Assay (AID 2283027).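 Further: cells exposed to compound for 24 h before staining.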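 On AC50: curves fitted both ways versus DMSO so AC50 may be loss or gain.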 The note with it: primary human endothelial cells (HUVEC). A digest of the protocol:
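HUVEC, 24 h post-dose; 10% TCA fix, 0.1% SRB stain, A560 nm. Total protein = overt cytotoxicity, parallel to biomarker read. Bidirectional fit vs DMSO baseline.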

Results filed as inconclusive are left out. Active and inactive are the calls of the source. How the source made its calls, unless noted: active means hit-call score of the fitted dose curve at least 0.9, where 1 is the maximum; inactive means score below 0.9.

Sequence of human Vitamin D Receptor (VDR), VDR (gene 7421) (P11473 whole entry, looked up, the tested form may be a part): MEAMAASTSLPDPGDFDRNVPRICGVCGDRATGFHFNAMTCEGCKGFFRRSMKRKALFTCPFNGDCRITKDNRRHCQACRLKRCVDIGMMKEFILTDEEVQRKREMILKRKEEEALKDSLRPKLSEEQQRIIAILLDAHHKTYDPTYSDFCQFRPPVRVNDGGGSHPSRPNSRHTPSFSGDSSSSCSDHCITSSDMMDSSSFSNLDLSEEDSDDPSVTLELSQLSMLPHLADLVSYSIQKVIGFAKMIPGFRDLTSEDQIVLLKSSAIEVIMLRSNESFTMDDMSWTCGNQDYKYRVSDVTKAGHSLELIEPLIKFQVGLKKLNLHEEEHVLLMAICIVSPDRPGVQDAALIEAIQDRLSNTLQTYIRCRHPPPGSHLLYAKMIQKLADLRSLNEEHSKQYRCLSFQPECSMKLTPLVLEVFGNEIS

On to `O=C1OC(=O)C2C3C=CC(C3)C12` (stereo unspecified), for which the outcome in test [1], in test [2], in [3], in test [4], in test [5] and in test [6] was inactive. The result in test [7], in test [8], in test [9], in [10], in [11] and in test [12] was inactive. Besides, the outcome in test [13], in [14], in test [15], in [16], in test [17] and in [18] was inactive.
Regarding `CCCCCCCCCCCCCCCO`, the compound was classed as inactive in test [1], in test [3], in [6], in test [8], in test [10] and in test [12]. The outcome in [13], in [14], in test [15], in test [16], in test [17] and in test [18] was inactive. For the same compound, the outcome in test [19] was inactive. Further, the AC50 in test [2] was 36.8 µM (active); in [4] it was 37.3 µM (active); in test [5] it was 31.3 µM (active); in test [7] it was 6.63 µM (active); in [9] it was 36.8 µM (active); in test [11], 37.5 µM (active).
As for `C[C@](N)(Cc1ccc(O)c(O)c1)C(=O)O`, the outcome in test [1], in [2], in test [3], in test [4], in test [5] and in test [20] was inactive. The outcome in test [6], in test [7], in [8], in test [9], in test [10] and in test [11] was inactive. Also, the result in test [12], in [13], in [14], in test [15], in test [16] and in test [17] was inactive. Further, the outcome in test [18] and in test [19] was inactive.
In the case of `COc1cccc(-c2ccc(/C=C\CN3CCCCCC3)cc2Cl)c1`, the compound was called inactive in test [1], in test [6], in [7], in test [15] and in test [18]. The AC50 in [2] is 25.8 µM (active); in [3], 4.82 µM (active); in test [4] it was 14.9 µM (active); in test [5], 26.5 µM (active); in test [20] it was 27.9 µM (active); in test [8], 26.9 µM (active). The AC50 in test [9] was 32.6 µM (active); in test [10], 29.4 µM (active); in [11], 28.4 µM (active); in test [12] it was 27.9 µM (active); in [13] it was 32.7 µM (active); in test [14] it was 25.8 µM (active). The AC50 in [16] is 23.6 µM (active); in test [17], 25.2 µM (active); in [19], 29.2 µM (active).
On to `CC(O)CN(CCN(CC(C)O)CC(C)O)CC(C)O` (stereo unspecified), for which the outcome in [1], in test [2], in test [3], in [4], in [5] and in test [20] was inactive. Also, the result in test [6], in test [7], in test [8], in [9], in test [10] and in test [11] was inactive. The result in test [12], in test [13], in [14], in test [15], in test [16] and in [17] was inactive. The result in [18] and in [19] was inactive.
Turning to `COC(=O)CC(=O)OC`, the call in test [1], in test [2], in test [3], in test [4], in test [5] and in [6] was inactive. The outcome in test [7], in test [8], in [9], in test [10], in test [11] and in test [12] was inactive. Also, the outcome in [13], in test [14], in [15], in test [16], in test [17] and in test [18] was inactive. Moreover, the result in [19] was inactive.

The values above are taken from PubChem BioAssay (EPA / NIEHS).
